Some test systems named below: SR leukemia; RPMI-8226 leukemia; OVCAR-8 ovarian; OVCAR-5 ovarian; SK-OV-3 ovarian; IGROV1 ovarian; OVCAR-3 ovarian; NCI/ADR-RES ovarian; T-47D breast; BT-549 breast; MDA-MB-435 melanoma; SW-620 colon; MCF7 breast; HCT-116 colon; HCC-2998 colon; KM12 colon; HS 578T breast; OVCAR-4 ovarian.
What all share (assay): NCI-60 one-dose screen, 48 h (100 = growth as untreated, 0 = no growth, -100 = all killed)
What all share (settings): 10 µM unless noted

This is part of a sample that, as a whole, favours compounds with a hit. Of some 83,000 tested, about 20% had one in any assay.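 A percent growth of 40 corresponds to 60% growth inhibition; 0 means no net growth; -100 means all cells died. Active threshold: below 10.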 Unmarked numbers belong to inactive results. The source made the active and inactive calls.

As for `Oc1ccc(CN(Cc2ccc(C(F)(F)F)cc2)Cc2ccc(O)c3ncccc23)c2cccnc12`, the growth in the test on SR leukemia was 3.48% (active); with RPMI-8226 leukemia it was 11.7%; in the test on OVCAR-8 ovarian it was 11%; in the test with OVCAR-5 ovarian, 44.5%; in the test on SK-OV-3 ovarian, 17.8%; with IGROV1 ovarian it was 20%. The growth was 37.5% in the test on OVCAR-3 ovarian; 6.89% (active) in the test with NCI/ADR-RES ovarian; 20.2% with T-47D breast; 32.9% with BT-549 breast; 31.4% in the test on MDA-MB-435 melanoma; 18.1% with SW-620 colon. In addition, the growth was 13.7% in the test with MCF7 breast, 18% with HCT-116 colon, 34.1% in the test on HCC-2998 colon and 18.8% in the test on KM12 colon.
On to `CC(C)OC(=O)[C@H](C)N[P@@](=O)(OC[C@@]1(C)O[C@@H](n2cc(F)c(N)nc2=O)C[C@@H]1O[P@](=O)(N[C@@H](C)C(=O)OC(C)C)Oc1ccccc1)Oc1ccccc1`, for which the growth in the test with SR leukemia is 124%; in the test with RPMI-8226 leukemia, 105%; in the test on OVCAR-8 ovarian, 79.4%; with OVCAR-5 ovarian, 110%; with IGROV1 ovarian it was 94.4%; with OVCAR-3 ovarian, 102%. Further, the growth in the test with HS 578T breast was 85.6%; in the test on NCI/ADR-RES ovarian, 103%; with BT-549 breast, 75.9%; in the test with MDA-MB-435 melanoma it was 86.6%; in the test with SW-620 colon, 61.1%; in the test with MCF7 breast, 50.3%. The growth in the test with HCT-116 colon was 88.2%; in the test on HCC-2998 colon it was 46.7%; with KM12 colon it was 76%.
For `COc1cccc(-c2cc(-c3cc4ccccc4oc3=O)nc(N)n2)c1`, the growth in the test on SR leukemia was 92.3%; in the test on RPMI-8226 leukemia, 108%; with OVCAR-8 ovarian, 111%; in the test with OVCAR-5 ovarian, 98.2%; in the test on OVCAR-3 ovarian it was 95%; with HS 578T breast, 80.8%. For the same compound, the growth in the test on NCI/ADR-RES ovarian is 105%; with MDA-MB-435 melanoma it was 119%; in the test with SW-620 colon, 103%; with MCF7 breast it was 70%; with HCT-116 colon, 95.1%; in the test on KM12 colon it was 95.4%.
As for `O=C1c2cc([N+](=O)[O-])ccc2-c2cc(Cl)c(NC(=O)C(F)(F)F)cc21`, the growth in the test with SR leukemia was 98.6%; with RPMI-8226 leukemia, 102%; with OVCAR-8 ovarian, 121%; in the test on OVCAR-5 ovarian, 104%; with SK-OV-3 ovarian, 111%; in the test on IGROV1 ovarian, 110%. The growth in the test with OVCAR-3 ovarian is 133%; in the test on NCI/ADR-RES ovarian, 105%; with T-47D breast, 85.2%; in the test on BT-549 breast, 108%; in the test on MDA-MB-435 melanoma it was 114%; in the test with MCF7 breast it was 35.8%. The growth in the test with HCT-116 colon was 104%; with KM12 colon, 114%.
Turning to `O=C(/C=C1\C(=O)N(Cc2ccc([N+](=O)[O-])cc2)c2ccccc21)c1ccc(OCCN2CCCC2)cc1`, the growth in the test with SR leukemia is -19% (active); in the test on RPMI-8226 leukemia, 28.4%; in the test with OVCAR-8 ovarian, 66%; in the test with OVCAR-5 ovarian it was 77.3%; in the test with SK-OV-3 ovarian it was 102%; in the test on HS 578T breast, 50.1%. Further, the growth is 75.6% with NCI/ADR-RES ovarian; 56.3% in the test on T-47D breast; 81.5% in the test with BT-549 breast; 48.2% in the test with MDA-MB-435 melanoma; 18.7% with SW-620 colon; 22.3% in the test with MCF7 breast. In addition, the values for the growth in the test on HCT-116 colon, with HCC-2998 colon and in the test on KM12 colon were 12.2%, 101% and 90.1%, respectively.
As for `CCCCCCCCc1ccc(CCC(N)(CO)CO)cc1`, the growth in the test on SR leukemia is -32.8% (active); in the test on RPMI-8226 leukemia, -23.2% (active); in the test on OVCAR-8 ovarian, -68.6% (active); with OVCAR-5 ovarian, 56.8%; in the test on SK-OV-3 ovarian, 83.6%; in the test on OVCAR-3 ovarian, -47.9% (active). Besides, the growth is 9.65% (active) in the test on NCI/ADR-RES ovarian; 34% in the test with T-47D breast; 73.5% in the test on BT-549 breast; -43.6% (active) in the test with MDA-MB-435 melanoma; -83.8% (active) in the test on SW-620 colon; -69% (active) with MCF7 breast. The growth is -69.8% (active) in the test on HCT-116 colon, -85.6% (active) in the test on HCC-2998 colon and -66.5% (active) with KM12 colon.
`O=C1C(Br)=CC2C1C1C3CCC3C2(Br)C12OCCO2` (stereo unspecified): the growth is 4.59% (active) with SR leukemia; 7.82% (active) in the test on RPMI-8226 leukemia; 28.5% with OVCAR-8 ovarian; 33.5% in the test on OVCAR-5 ovarian; 32.1% in the test with SK-OV-3 ovarian; 36.7% in the test with IGROV1 ovarian. The growth in the test with OVCAR-3 ovarian was 12.5%; in the test with NCI/ADR-RES ovarian it was 51.3%; in the test on T-47D breast it was 3.72% (active); in the test on BT-549 breast, 45.6%; with MDA-MB-435 melanoma it was 23.7%; in the test with SW-620 colon it was 17.3%. The growth in the test on MCF7 breast is 2.12% (active); in the test with HCT-116 colon, 16.1%; in the test with HCC-2998 colon, 74.8%; in the test on KM12 colon, 44.9%.
For `O=c1[nH]c2cc(O)ccc2n2cc3c(F)cccc3c12`, the growth in the test on SR leukemia was 9.4% (active); with RPMI-8226 leukemia it was 46.2%; in the test with OVCAR-8 ovarian it was 24.6%; with OVCAR-5 ovarian, 43.8%; in the test with SK-OV-3 ovarian it was -4.03% (active); with IGROV1 ovarian it was 16.9%. Further, the growth with OVCAR-3 ovarian is 30.3%; in the test with HS 578T breast, -26.1% (active); in the test on NCI/ADR-RES ovarian it was 17.2%; with MDA-MB-435 melanoma, -12.2% (active); in the test on SW-620 colon, 18.7%; in the test with MCF7 breast, -3.3% (active). The growth in the test on HCT-116 colon was 19.9%; in the test with KM12 colon, 34.7%.
As to `Cc1ccnc2c(NC(C)CCCN)cc(O)c(O)c12` (stereo unspecified), the growth in the test with SR leukemia was 79.7%; in the test with RPMI-8226 leukemia, 95.2%; with OVCAR-8 ovarian, 64.9%; with OVCAR-4 ovarian, 20%; in the test on SK-OV-3 ovarian, 99.9%; with IGROV1 ovarian, 103%. The growth is 59.8% in the test with OVCAR-3 ovarian; 80.6% with HS 578T breast; 87.5% in the test on NCI/ADR-RES ovarian; 106% with T-47D breast; 92.1% in the test on BT-549 breast; 103% in the test with MDA-MB-435 melanoma. Also, the growth in the test with SW-620 colon was 100%; with MCF7 breast, 31.5%; in the test on HCT-116 colon, 99.7%; in the test on HCC-2998 colon it was 91.6%; in the test on KM12 colon it was 109%.
For the compound `Cc1cc2c(-c3nc4ccccc4[nH]3)c(O)c(O)cc2c(O)c1-c1c(C)cc2c(-c3nc4ccccc4[nH]3)c(O)c(O)cc2c1O`, the growth with SR leukemia was 6% (active); with RPMI-8226 leukemia it was 9.72% (active); in the test with OVCAR-8 ovarian, -6.85% (active); with OVCAR-4 ovarian it was 6.83% (active); in the test on SK-OV-3 ovarian, -35.6% (active); with IGROV1 ovarian it was 12.7%. In addition, the growth in the test with OVCAR-3 ovarian is 20.6%; in the test with HS 578T breast, 4.85% (active); in the test on NCI/ADR-RES ovarian, -12.6% (active); in the test on T-47D breast it was -16.7% (active); in the test on BT-549 breast, -6.04% (active); in the test on MDA-MB-435 melanoma it was 23.3%. In addition, the growth in the test on SW-620 colon is 23.4%; in the test with MCF7 breast it was 5.3% (active); in the test with HCT-116 colon, 7.37% (active); with HCC-2998 colon, 19.5%; with KM12 colon, -38.6% (active).
